Source: PubChem
dFosB activator – activators of delta FosB homodimer, primary screen, biochemical, fluorescence polarization, TAMRA-CDK5 oligo, single point; Protein FosB (Mus musculus), P13346; hit rate 0.99% among 340,000; AID 493131, 2011; purified delta FosB; percent of positive-control signal above neutral wells; activation, % at 25 µM;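 active = mean activation above about 17%, with every replicate also reaching it, limit read from the data, passing the limit was not always enough; inconclusive = only one of the two conditions met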
MEKK2 WT-MEK5 – modulators of MEK5 binding to wildtype MEKK2, primary screen, biochemical, multiplex bead flow cytometry, Alexa488-MEK5; Alexa488-MEK5 binding to MEKK2 WT; actives lie on both sides; binding response (% of control), % at 10 µM; hit rate 1.1% among 290,000; AID 1531, 2009; in the data active = binding response below about 67% or above about 130%; inconclusive = no clear call, values can overlap the other calls; inactive = in between
MEKK2mut PB1 HTS – MEK5 binding signal on mutant MEKK2 PB1, primary screen, biochemical, multiplex bead flow cytometry, Alexa488-MEK5 | Alexa488-MEK5 binding to MEKK2 mutant | percent response, % at 10 µM | hit rate 0.35% among 290,000; in the data active = percent response above about 24%, passing the limit was not always enough
FID counter – compounds displacing fluorescent DNA intercalator, primary screen, artefact control for HCV NS3 helicase inhibitor project, biochemical, FID fluorescence | DNA fluorescent intercalator displacement | hit rate 0.17% among 290,000 | inhibition, % at 7.9 µM; in the data active = inhibition above about 37%;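 also: higher means more ethidium bromide displaced from hairpin DNA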
MEKK3 PB1 HTS – modulators of MEKK3-MEK5 PB1 binding, primary screen, biochemical, wildtype MEKK3, multiplex bead flow cytometry, Alexa488-MEK5. Mitogen-activated protein kinase kinase kinase 3 (Homo sapiens), Q99759. bead-based flow cytometry, Alexa488-MEK5 binding to MEKK3; actives lie on both sides; 0 = blocked by unlabeled MEK5, 100 = vehicle. binding response (% of control), % at 10 µM. hit rate 1.4% among 290,000. AID 1529, 2009;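 active = binding response more than 3 SD above or below the average of its plate-row segment, actives on both sides; inconclusive = wells at one plate position flagged as instrument error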;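 also: Alexa488 bead fluorescence after subtracting the streptavidin-only scavenger bead signal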
Target sequence (Q99759 whole entry, looked up): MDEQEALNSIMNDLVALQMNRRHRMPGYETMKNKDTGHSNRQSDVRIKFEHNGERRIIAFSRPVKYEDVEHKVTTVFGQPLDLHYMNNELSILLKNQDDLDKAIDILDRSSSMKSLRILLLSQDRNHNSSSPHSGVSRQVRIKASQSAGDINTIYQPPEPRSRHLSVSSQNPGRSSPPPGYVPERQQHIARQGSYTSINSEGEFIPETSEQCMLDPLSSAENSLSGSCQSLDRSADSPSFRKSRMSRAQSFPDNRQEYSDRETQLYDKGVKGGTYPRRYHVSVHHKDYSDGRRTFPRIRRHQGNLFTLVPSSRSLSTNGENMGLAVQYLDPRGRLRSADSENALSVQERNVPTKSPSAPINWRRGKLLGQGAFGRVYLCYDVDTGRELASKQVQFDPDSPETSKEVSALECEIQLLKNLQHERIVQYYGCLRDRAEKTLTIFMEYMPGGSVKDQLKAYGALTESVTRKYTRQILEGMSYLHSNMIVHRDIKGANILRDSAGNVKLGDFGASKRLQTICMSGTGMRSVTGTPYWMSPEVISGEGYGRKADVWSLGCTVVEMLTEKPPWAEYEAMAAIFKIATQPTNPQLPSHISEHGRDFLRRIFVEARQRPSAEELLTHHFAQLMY
MEKK2wt confirm – modulators of MEK5 binding to wildtype MEKK2, confirmation, biochemical, single concentration, multiplex bead flow cytometry | shares compounds with MEKK3 PB1 HTS | Alexa488-MEK5 binding to MEKK2 WT; actives lie on both sides | binding response (% of control), % at 10 µM | hit rate 2.4% among 5,900 | AID 1892, 2009; in the data active = binding response below about 16% or above about 210%; inactive = in between
MEKK2mut-MEK5 – mutant MEKK2 PB1-MEK5 binding signal retest – biochemical, single concentration, multiplex bead flow cytometry, confirmation | shares compounds with MEKK3 PB1 HTS | Alexa488-MEK5 binding to MEKK2 mutant | percent response, % at 10 µM | hit rate 2% among 5,900 | AID 1893, 2009; in the data active = percent response mostly above about 71%, no sharp cut-off; inactive = mostly below about 38%;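 also: higher means compound restores mutant binding toward wildtype level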
MEKK3 confirm – MEKK3 wild-type PB1 binding to MEK5, inhibitors, confirmation, biochemical, bead multiplex flow cytometry, single concentration, wildtype; binding response (% of control), % at 10 µM; hit rate 1.8% among 5,900; shares compounds with MEKK3 PB1 HTS; Alexa488-MEK5 binding to MEKK3; active compounds read low;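 active = binding response below 72% of control, or above a set upper limit, though filed actives all read lower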;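 also: lower values mean stronger disruption of MEK5 binding to MEKK3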
Of the large screens only hits and unclear results are named; the others gave an inactive call (follow-up assays come after a bar, where shown); ! = not active in a repeat; [ ] = remark or other dose. Shown are actives, neighbours in structure and some others; about 2.9% of the full set was active somewhere.

O=S(=O)(Nc1cccnc1)c1cccs1	MEKK3 PB1 HTS 41.0[inhibitor] | MEKK2wt confirm inactive | MEKK2mut-MEK5 inactive | MEKK3 confirm inactive
CCCCCCCCCCCCCCCC(O)C(N)CO (stereo unspecified)	MEKK2 WT-MEK5 220.0, MEKK2mut PB1 HTS 38.0 | MEKK2wt confirm inactive | MEKK2mut-MEK5 inactive | MEKK3 confirm inactive
CC(C)=CCC/C(C)=C/CC(C)(C)CNCCN1CCNCC1	MEKK2 WT-MEK5 163.0 (no result: dFosB activator) | MEKK2wt confirm inactive | MEKK2mut-MEK5 inactive | MEKK3 confirm inactive
Cc1c(O)c2c(=O)n(-c3ccccc3)c(-c3ccccc3)cc2oc1=O	none
CCN1CCc2c(sc(N)c2C#N)C1	none
CCCCCCCCCCCCCCCC(O)C[N+](C)(C)CCO (stereo unspecified)	none (no result: MEKK2 WT-MEK5, MEKK2mut PB1 HTS, FID counter, MEKK3 PB1 HTS)
O=C(CCc1nc2ccccc2c(=O)[nH]1)N1CCCc2ccccc21	none (no result: MEKK2 WT-MEK5, MEKK2mut PB1 HTS, FID counter, MEKK3 PB1 HTS)
Cc1ccc(C(=O)COC(=O)c2ccncc2)cc1[N+](=O)[O-]	MEKK3 PB1 HTS 52[inhibitor] | MEKK2wt confirm inactive | MEKK2mut-MEK5 inactive | MEKK3 confirm inactive
Cc1ccc(-c2c[n+](CC(=O)N3c4ccccc4Sc4ccccc43)c3n2CCC3)cc1	MEKK2 WT-MEK5 152.0 | MEKK2wt confirm inactive | MEKK2mut-MEK5 inactive | MEKK3 confirm inactive
CSC(=Nc1ccc(Cl)cc1)N[n+]1ccccc1	none
Cc1ccc(S(=O)(=O)NC(C(=O)OCC(=O)NC2CCS(=O)(=O)C2)C(C)C)cc1 (stereo unspecified)	none
CCc1cc(C(=O)Nc2ncccc2O)sc1C	none
CC[n+]1c(/C=C/N(C)c2ccccc2)oc2ccccc21	MEKK3 PB1 HTS 72[inhibitor] | MEKK2wt confirm inactive | MEKK2mut-MEK5 inactive | MEKK3 confirm inactive
Cc1ccc(N(C(=O)c2snc(C(N)=O)c2N)C(C(=O)NC2CCCC2)c2ccco2)cc1 (stereo unspecified)	none
CS/C(N)=N/N=C/c1c(O)ccc2ccccc12	MEKK3 PB1 HTS 133.0 | MEKK2wt confirm inactive | MEKK2mut-MEK5 inactive | MEKK3 confirm inactive
CC(C)OC(=O)CSc1nc(Cc2ccccc2)nc2ccccc12	none
COc1cc(C(Nc2ccc(S(=O)(=O)NCC3CCCO3)cc2)C(=O)NC(C)(C)C)cc(OC)c1OC (stereo unspecified)	MEKK3 PB1 HTS 129.0 | MEKK2wt confirm inactive | MEKK2mut-MEK5 inactive | MEKK3 confirm inactive
COc1ccc(/C=C2/Sc3ccc(C(=O)NCCCN4CCOCC4)cc3NC2=O)cc1OC	none
Cc1cc(NS(=O)(=O)c2cn(C)nc2C)no1	none
COC(=O)CCNCCSc1nnc(-c2ccco2)n1Cc1ccccc1	none
COC(=O)C1C(=O)N2CCCSC2=C(C#N)C1c1cccs1 (stereo unspecified)	MEKK3 PB1 HTS 55.0[inhibitor] | MEKK2wt confirm inactive | MEKK2mut-MEK5 inactive | MEKK3 confirm inactive
CCOC(=O)C1=C(O)c2ccccc2C(=O)/C1=C\c1ccc(C)cc1	MEKK3 PB1 HTS 68[inhibitor] | MEKK2wt confirm inactive | MEKK2mut-MEK5 inactive | MEKK3 confirm inactive
Cc1ccc2[nH]c(=O)c(C3=NN(C(=O)CCC(=O)O)C(c4cccs4)C3)c(-c3ccccc3)c2c1 (stereo unspecified)	MEKK3 PB1 HTS 133 | MEKK2wt confirm inactive | MEKK2mut-MEK5 inactive | MEKK3 confirm inactive
CCCN1CCC(=O)N(CCSc2ccc(NC(C)=O)cc2)CC1	MEKK3 PB1 HTS 71[inhibitor] (no result: FID counter) | MEKK2wt confirm inactive | MEKK2mut-MEK5 inactive | MEKK3 confirm inactive
COc1ccc(N=c2oc3ccc(OC)cc3cc2-c2nc3ccccc3[nH]2)cc1	MEKK3 PB1 HTS 124 | MEKK2wt confirm inactive | MEKK2mut-MEK5 inactive | MEKK3 confirm inactive
CC(C)(O)C#Cc1ccc(C(=O)N2CCN(c3ccc(F)cc3)CC2)cc1	none
COc1cccc(CNCc2ccc(SC)cc2)c1OC	none
Cc1ncc([N+](=O)[O-])n1Cc1ccc(F)cc1	MEKK3 PB1 HTS 70[inhibitor] | MEKK2wt confirm inactive | MEKK2mut-MEK5 inactive | MEKK3 confirm inactive
CN(C)/N=C/c1c(O)ccc2ccccc12	none
COc1cccc(CNCC(O)(c2ccc(Cl)cc2)c2ccc(Cl)cc2)c1	dFosB activator inconclusive, MEKK2 WT-MEK5 158 | MEKK2wt confirm inactive | MEKK2mut-MEK5 inactive | MEKK3 confirm inactive
Cc1ccc(N=C(N(C)C)P(=O)(N(C)C)N(C)C)c(C)c1	MEKK3 PB1 HTS 72[inhibitor] | MEKK2wt confirm inactive | MEKK2mut-MEK5 inactive | MEKK3 confirm inactive
Cc1ccc(C(=O)N/N=c2\sc3ccccc3n2C)cc1	MEKK3 PB1 HTS 136.0 | MEKK2wt confirm inactive | MEKK2mut-MEK5 inactive | MEKK3 confirm inactive
COc1ccc(/C=N\NC(=O)CC(=O)Nc2cccc(Cl)c2)cc1OC	MEKK3 PB1 HTS 73[inhibitor] | MEKK2wt confirm inactive | MEKK2mut-MEK5 inactive | MEKK3 confirm inactive
CCOC(=O)C(C(=O)OCC)C(C[N+](=O)[O-])c1ccccc1 (stereo unspecified)	none
CCOC(=O)C(NC(=O)c1ccccc1)(OCc1ccccc1)C(F)(F)F (stereo unspecified)	MEKK3 PB1 HTS 159.0 | MEKK2wt confirm inactive | MEKK2mut-MEK5 inactive | MEKK3 confirm inactive
CC1(C)CC2(CCCN(C(=S)Nc3ccccc3)C2)CCO1 (stereo unspecified)	MEKK3 PB1 HTS 128.0 | MEKK2wt confirm inactive | MEKK2mut-MEK5 inactive | MEKK3 confirm inactive
c1csc(-c2cn3ccc4ccccc4c3n2)c1	MEKK2 WT-MEK5 7.0[inhibitor], MEKK3 PB1 HTS 6.0[inhibitor] | MEKK2wt confirm inactive | MEKK2mut-MEK5 inactive | MEKK3 confirm inactive
OCCNC(=S)NCCc1ccccc1	MEKK3 PB1 HTS 132.0 | MEKK2wt confirm inactive | MEKK2mut-MEK5 inactive | MEKK3 confirm inactive
O=c1ccc2[n+]([O-])c3ccc(O)cc3oc-2c1	dFosB activator 40, MEKK2 WT-MEK5 50[inhibitor] | MEKK2wt confirm inactive | MEKK2mut-MEK5 inactive | MEKK3 confirm inactive
